Source: PubChem BioAssay AID1159580 (chemical genetic matrix, 2015)
Values joined by “and” are separate entries in the source; they are usually repeats but may differ in a detail not shown here. Identical values can stand only once. The campaign covered roughly 5,500 compounds. About 2,000 (36%) were called active. Inconclusive results (about 18%) are left out. No stated cut-off is given here; in the data, active means normalized growth mostly below about 0.91 (no sharp cut-off); inconclusive means no clear call, values can overlap the other calls; inactive means mostly above about 0.92. The list shows a part of the results.

Assay: chemical genetic growth profiling, strain panel (AID 1159580);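 further: tested at 20 µM; growth read once vehicle control cultures reached saturation at 30 °C; 1 = growth at the plate median or of vehicle wells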
Conditions: S. cerevisiae deletion strains, growth OD

Measured: normalized growth

C=NC(C(=O)NC1C(=O)N2C1SC(C)(C)C2C(=O)O)c1ccccc1 (configuration not stated)
inactive: locus YAL013W, strain DEP1, stronger effect = lower value 1.01 | locus YAL021C, strain ccr4, stronger effect = lower value 0.991 | locus YAL026C, strain drs2, stronger effect = lower value 0.994 | locus YAL030W, strain snc1, stronger effect = lower value 1 | locus YBL061C, strain skt5, stronger effect = lower value 1.02 | locus YBR009C, strain hhf1, stronger effect = lower value 0.994 | locus YBR021W, strain FUR4, stronger effect = lower value 0.999 | locus YBR023C, strain chs3, stronger effect = lower value 0.995 | locus YBR171W, strain sec66, stronger effect = lower value 1.02 | locus YBR229C, strain ROT2, stronger effect = lower value 1 | locus YBR231C, strain swc5, stronger effect = lower value 1.02 | locus YBR279W, strain paf1, stronger effect = lower value 1 | locus YCL011C, strain gbp2, stronger effect = lower value 0.989 | locus YCL016C, strain dcc1, stronger effect = lower value 0.986 | locus YCL029C, strain bik1, stronger effect = lower value 1.02 | locus YCL061C, strain MRC1, stronger effect = lower value 0.991 | locus YCL069W, strain vba3, stronger effect = lower value 1.01 | locus YCR088W, strain abp1, stronger effect = lower value 1 | locus YDL005C, strain med2, stronger effect = lower value 0.998 | locus YDL035C, strain GPR1, stronger effect = lower value 1.01 | locus YDL040C, strain nat1, stronger effect = lower value 1.01 | locus YDL074C, strain BRE1, stronger effect = lower value 0.986 | locus YDL101C, strain DUN1, stronger effect = lower value 1.01 | locus YDL134C, strain PPH21, stronger effect = lower value 1.01 | locus YDL185W, strain tfp1, stronger effect = lower value 1.01 | locus YDL192W, strain arf1, stronger effect = lower value 1.01 | locus YDR001C, strain nth1, stronger effect = lower value 0.989 | locus YDR069C, strain doa4, stronger effect = lower value 1.03 | locus YDR101C, strain arx1, stronger effect = lower value 1 | locus YDR137W, strain rgp1, stronger effect = lower value 1.01 | locus YDR150W, strain NUM1, stronger effect = lower value 1.01 | locus YDR159W, strain sac3, stronger effect = lower value 1.07 | locus YDR162C, strain NBP2, stronger effect = lower value 1.03 | locus YDR195W, strain ref2 1 | locus YDR297W, strain sur2, stronger effect = lower value 1.03 | locus YDR318W, strain mcm21, stronger effect = lower value 1.02 | locus YDR334W, strain swr1, stronger effect = lower value 1 | locus YDR335W, strain msn5, stronger effect = lower value 0.983 | locus YDR388W, stronger effect = lower value 1 | locus YDR392W, strain spt3, stronger effect = lower value 0.867 | locus YDR502C, strain sam2, stronger effect = lower value 1.02 | locus YEL003W, strain gim4, stronger effect = lower value 1 | locus YEL037C, strain rad23, stronger effect = lower value 0.994 | locus YEL061C, strain CIN8 (second series), stronger effect = lower value 0.995 | locus YEL061C, strain CIN8, stronger effect = lower value 1 | locus YER015W, strain faa2, stronger effect = lower value 0.978 | locus YER016W, strain bim1, stronger effect = lower value 1.01 | locus YER110C, stronger effect = lower value 1.01 | locus YER111C, strain swi4, stronger effect = lower value 1 | locus YER155C, strain BEM2 (second series), stronger effect = lower value 1.03 | locus YER155C, strain BEM2, stronger effect = lower value 1 | locus YER167W, strain BCK2, stronger effect = lower value 1.02 | locus YFR010W, strain ubp6, stronger effect = lower value 0.993 | locus YGL078C, strain dbp3, stronger effect = lower value 1 | locus YGL086W, strain mad1, stronger effect = lower value 1.02 | locus YGL167C, strain pmr1, stronger effect = lower value 0.992 | locus YGL173C, strain kem1, stronger effect = lower value 1.01 | locus YGL227W, strain vid30, stronger effect = lower value 0.996 | locus YGL240W, strain doc1, stronger effect = lower value 1.04 | locus YGL248W, strain PDE1, stronger effect = lower value 1.02 | locus YGL253W, strain hxk2, stronger effect = lower value 1.01 | locus YGR078C, strain PAC10, stronger effect = lower value 1.01 | locus YGR135W, strain pre9, stronger effect = lower value 1.01 | locus YGR229C, strain SMI1, stronger effect = lower value 0.977 | locus YGR252W, strain gcn5, stronger effect = lower value 1.07 | locus YHR013C, strain ard1, stronger effect = lower value 0.973 | locus YHR027C, strain rpn1, stronger effect = lower value 0.992 | locus YHR030C, strain SLT2, stronger effect = lower value 1.01 and 1 | locus YHR079C, strain IRE1 (second series), stronger effect = lower value 1.01 | locus YHR079C, strain IRE1, stronger effect = lower value 1 | locus YHR094C, strain hxt1, stronger effect = lower value 1.01 | locus YHR129C, strain ARP1, stronger effect = lower value 1.01 | locus YHR142W, strain chs7, stronger effect = lower value 0.994 | locus YHR200W, strain rpn10, stronger effect = lower value 1.03 | locus YIL066C, strain RNR3, stronger effect = lower value 1.01 | locus YIL073C, strain SPO22, stronger effect = lower value 1.07 | locus YIL125W, strain kgd1, stronger effect = lower value 1.01 | locus YIR030C, strain dcg1, stronger effect = lower value 1.02 | locus YJL092W, strain hpr5, stronger effect = lower value 0.994 | locus YJL095W, strain BCK1 (second series), stronger effect = lower value 1 | locus YJL095W, strain BCK1, stronger effect = lower value 1.01 and 0.995 | locus YJL115W, strain asf1, stronger effect = lower value 0.973 | locus YJL129C, strain trk1, stronger effect = lower value 0.991 | locus YJL134W, strain LCB3, stronger effect = lower value 1.01 | locus YJL154C, strain vps35, stronger effect = lower value 1 | locus YJL164C, strain tpk1, stronger effect = lower value 0.977 | locus YJL166W, strain qcr8, stronger effect = lower value 1.02 | locus YJL168C, strain set2, stronger effect = lower value 1.01 | locus YJL187C, strain SWE1 (second series), stronger effect = lower value 1.01 | locus YJL187C, strain SWE1, stronger effect = lower value 1.02 | locus YJR043C, strain POL32, stronger effect = lower value 0.992 | locus YJR066W, strain TOR1, stronger effect = lower value 0.988
